# Measured values published in PubChem BioAssay (NCI).
# The panel holds about 83,000 compounds, 20% with a hit somewhere; the sample as a whole holds those more often.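 Cell lines were cultured in 96-well plates, exposed to a single compound concentration, and assessed for percent growth 48 hours later.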 Activity calls are given as the source filed them. How the source made its calls: active means growth percent below 10; inactive means the rest.
# Tested on: SW-620 colon
# Assay: NCI-60 one-dose screen, 48 h (100 = growth as untreated, 0 = no growth, -100 = all killed)
# Details: 10 µM unless noted
row,SMILES,growth
1,Cc1ncc(C(=O)Nc2ccc(CN3CCN(C)CC3)c(C(F)(F)F)c2)cc1C#Cc1cnc(N)cc1C#N,-57.4% (active)
2,Cc1ccc(-n2nc3c(c(C#N)c2=O)CC(c2ccccc2[N+](=O)[O-])C([N+](=O)[O-])=C3O)cc1 (configuration not stated),89.1% (inactive)
3,C#Cc1cccc(NC(=O)c2cccc(NC(=O)CCl)c2)c1,-74.2% [8.25 µM] (active)
4,N#CC1=C(N)Oc2c(ccc3ccccc23)C1c1ccccc1Cl (configuration not stated),21.9% (inactive)
5,O=C(CSc1nc2ccccc2[nH]1)NCc1ccccc1,99.2% (inactive)
6,COc1ccc(-c2nc(S(=O)(=O)c3ccccc3)c(S(=O)CC(=O)N3CCC(C)CC3)o2)cc1 (configuration not stated),1.06% (active)
7,COc1cc(C2C3=C(COC3=O)N(CCO)c3cc4c(cc32)OCO4)cc(OC)c1OC (configuration not stated),18.8% (inactive)
8,N#Cc1c(-c2ccccc2)nc2c(c(-c3ccccc3)nn2-c2ccccc2)c1-c1ccc(O)cc1,16.5% (inactive)
9,CC(=O)[C@H]1CCC/C=C/[C@@H]2C[C@H](O)C[C@H]2[C@H](O)/C=C/C(=O)O1,-33.5% (active)
10,O=C1/C=C/[C@@H](O)[C@@H]2C[C@@H](O)C[C@H]2/C=C/CCC[C@H](CCc2cccc3ccccc23)O1,-28% (active)
11,CC(C)(C)[Si](C)(C)OC1[C@@H](O[Si](C)(C)C(C)(C)C)[C@@H](CNC(=O)NC(=O)CCl)O[C@H]1n1cnc2c(NC(=O)Nc3ccccc3)ncnc21 (some centres not stated),-49.7% (active)
12,COc1cc(CC(=O)n2ncc3ccc(N)cc32)cc(OC)c1OC,104% (inactive)
13,Cc1cc2c(c(C)c1Cl)C(=O)/C(=C/c1ccc(O)c(O)c1)O2,105% (inactive)
14,O=C1C=CC(=O)N1c1cccc(Cl)c1,76% (inactive)
15,COC(=O)C(CC=O)C(=O)C(=O)Nc1cccc(C(F)(F)F)c1 (configuration not stated),95.6% (inactive)
16,CN(CCN(C)c1ccc(C(=N)N)cc1)c1ccc(C(=N)N)cc1,104% (inactive)
17,O=C1/C=C/[C@@H](O)[C@@H]2C[C@@H](O)C[C@H]2/C=C/CCC[C@H](CCc2ccc3ncccc3c2)O1,-14.2% (active)
18,C#Cc1cccc(NC(=O)Nc2cccc(NC(=O)CCl)c2)c1,-42.3% [8.25 µM] (active)
19,CCNc1nc2ccc(Nc3ccnc4cc(Cl)ccc34)cc2[nH]1,57.8% (inactive)
20,N#CC(C(=O)/C(=N/NC(=O)c1ccccc1O)C(C#N)c1ccccc1)c1ccccc1 (configuration not stated),80.2% (inactive)
21,O=[N+]([O-])c1ccc(N=Nc2cc(S(=O)(=O)O)c3cccc(S(=O)(=O)O)c3c2O)cc1,112% (inactive)
22,C=CCn1c(-c2ccc(-c3nc4ccc(C)cc4[nH]3)cc2)n[nH]c1=S,112% (inactive)
23,O=C1Nc2ccccc2/C1=C\c1c(-c2ccccc2)nc2ccccn12,21.2% (inactive)
24,COc1cc(/C=C\c2cc(OC)c(OC)c(OC)c2)cc(N)c1OC,75% (inactive)

# Tested on: MCF7 breast
# Assay: as above
# Details: 10 µM unless noted
row,SMILES,growth
1,O=C(/C=C/c1c(-c2ccc(Cl)cc2)nn(-c2ccccc2)c1C(F)(F)F)c1ccc(Cl)cc1,61.8% (inactive)
2,Cc1c(C)c([N+](=O)[O-])c(C)c([N+](=O)[O-])c1C,97.3% (inactive)
3,CC(c1ccccc1)C(C(=O)c1ccccc1)c1ccccc1 (configuration not stated),98% (inactive)
4,COc1cc(NC(=O)CSc2nc3ccc(C)cc3c(=O)n2Cc2ccccc2)cc(OC)c1OC,71% (inactive)
5,CSc1nc2sc3cccc(Cl)c3n2c(=N)c1C#N,88.4% (inactive)
6,CCN(c1ccccc1)S(=O)(=O)c1cc([N+](=O)[O-])ccc1Cl,52.6% (inactive)
7,COC1=CC(=O)c2ccccc2C1=O,56.9% (inactive)
8,COC(=O)c1ccc2c(c1)[n+](=O)c(C(C)=O)c(C(F)(F)F)n2[O-],-50.3% (active)
9,COc1cc(/C=C/C(=O)c2nc3cc(F)ccc3nc2C)cc(OC)c1OC,34.1% (inactive)
10,Cc1nc2ccc(Cl)cn2c1-c1nnc(SCc2ccc([N+](=O)[O-])cc2)o1,55.2% (inactive)
11,COc1ccc(/C=C/C(=O)Nc2cc(/C=C\c3cc(OC)c(OC)c(OC)c3)cc(OC)c2OC)cc1OC,16.8% (inactive)
12,N#C/C(=C\c1cccc(C#N)c1)c1ccccc1,105% (inactive)
13,C[C@H]1[C@H]2[C@H]3CC[C@@H]4[C@@]5(C)CC[C@H](O)C(C)(C)[C@@H]5CC[C@@]4(C)[C@]3(C)CC[C@]23CO[C@]1(C)[C@@H](C(=O)/C=C\c1ccco1)C3,101% (inactive)
14,COc1cc2cc(Oc3cccc(NC(=O)Nc4cc(C(F)(F)F)cc(C(F)(F)F)c4)c3)c(C)nc2cc1OC,0.59% (active)
15,Cc1ncc(C(=O)Nc2ccc(CN3CCN(C)CC3)c(C(F)(F)F)c2)cc1C#Cc1cnc(N)cc1C#N,-75.6% (active)
16,Cc1ccc(-n2nc3c(c(C#N)c2=O)CC(c2ccccc2[N+](=O)[O-])C([N+](=O)[O-])=C3O)cc1 (configuration not stated),55.4% (inactive)
17,C#Cc1cccc(NC(=O)c2cccc(NC(=O)CCl)c2)c1,3.07% [8.25 µM] (active)
18,N#CC1=C(N)Oc2c(ccc3ccccc23)C1c1ccccc1Cl (configuration not stated),16.8% (inactive)
19,O=C(CSc1nc2ccccc2[nH]1)NCc1ccccc1,95.5% (inactive)

row,SMILES,growth
1,COc1ccc(-c2nc(S(=O)(=O)c3ccccc3)c(S(=O)CC(=O)N3CCC(C)CC3)o2)cc1 (configuration not stated),24.3% (inactive)
2,COc1cc(C2C3=C(COC3=O)N(CCO)c3cc4c(cc32)OCO4)cc(OC)c1OC (configuration not stated),-6.88% (active)
3,N#Cc1c(-c2ccccc2)nc2c(c(-c3ccccc3)nn2-c2ccccc2)c1-c1ccc(O)cc1,14.8% (inactive)
4,CC(=O)[C@H]1CCC/C=C/[C@@H]2C[C@H](O)C[C@H]2[C@H](O)/C=C/C(=O)O1,3.81% (active)
5,O=C1/C=C/[C@@H](O)[C@@H]2C[C@@H](O)C[C@H]2/C=C/CCC[C@H](CCc2cccc3ccccc23)O1,-30.8% (active)
6,CC(C)(C)[Si](C)(C)OC1[C@@H](O[Si](C)(C)C(C)(C)C)[C@@H](CNC(=O)NC(=O)CCl)O[C@H]1n1cnc2c(NC(=O)Nc3ccccc3)ncnc21 (some centres not stated),-71.8% (active)
7,COc1cc(CC(=O)n2ncc3ccc(N)cc32)cc(OC)c1OC,87.5% (inactive)
8,Cc1cc2c(c(C)c1Cl)C(=O)/C(=C/c1ccc(O)c(O)c1)O2,89.4% (inactive)
9,O=C1C=CC(=O)N1c1cccc(Cl)c1,112% (inactive)
10,COC(=O)C(CC=O)C(=O)C(=O)Nc1cccc(C(F)(F)F)c1 (configuration not stated),104% (inactive)
11,CN(CCN(C)c1ccc(C(=N)N)cc1)c1ccc(C(=N)N)cc1,108% (inactive)
12,O=C1/C=C/[C@@H](O)[C@@H]2C[C@@H](O)C[C@H]2/C=C/CCC[C@H](CCc2ccc3ncccc3c2)O1,2.74% (active)
13,C#Cc1cccc(NC(=O)Nc2cccc(NC(=O)CCl)c2)c1,4.65% [8.25 µM] (active)
14,CCNc1nc2ccc(Nc3ccnc4cc(Cl)ccc34)cc2[nH]1,45.1% (inactive)
15,N#CC(C(=O)/C(=N/NC(=O)c1ccccc1O)C(C#N)c1ccccc1)c1ccccc1 (configuration not stated),55.3% (inactive)
16,O=[N+]([O-])c1ccc(N=Nc2cc(S(=O)(=O)O)c3cccc(S(=O)(=O)O)c3c2O)cc1,97.7% (inactive)
17,C=CCn1c(-c2ccc(-c3nc4ccc(C)cc4[nH]3)cc2)n[nH]c1=S,82.8% (inactive)
18,O=C1Nc2ccccc2/C1=C\c1c(-c2ccccc2)nc2ccccn12,19.6% (inactive)
19,COc1cc(/C=C\c2cc(OC)c(OC)c(OC)c2)cc(N)c1OC,85.4% (inactive)
